From PubChem
Shown are actives, neighbours in structure and some others; about 3.5% of the full set was active somewhere.
Anthrax LF inh2 – blocks Bacillus anthracis lethal factor protease. P15917. multiplex microsphere protease cleavage assay, LF. inhibition, % at 10 µM. 360,000 tested, 0.12% active. AID 588501; further: plate controls were buffer without enzyme for full effect and enzyme alone for no effect
Target sequence (P15917 whole entry, looked up): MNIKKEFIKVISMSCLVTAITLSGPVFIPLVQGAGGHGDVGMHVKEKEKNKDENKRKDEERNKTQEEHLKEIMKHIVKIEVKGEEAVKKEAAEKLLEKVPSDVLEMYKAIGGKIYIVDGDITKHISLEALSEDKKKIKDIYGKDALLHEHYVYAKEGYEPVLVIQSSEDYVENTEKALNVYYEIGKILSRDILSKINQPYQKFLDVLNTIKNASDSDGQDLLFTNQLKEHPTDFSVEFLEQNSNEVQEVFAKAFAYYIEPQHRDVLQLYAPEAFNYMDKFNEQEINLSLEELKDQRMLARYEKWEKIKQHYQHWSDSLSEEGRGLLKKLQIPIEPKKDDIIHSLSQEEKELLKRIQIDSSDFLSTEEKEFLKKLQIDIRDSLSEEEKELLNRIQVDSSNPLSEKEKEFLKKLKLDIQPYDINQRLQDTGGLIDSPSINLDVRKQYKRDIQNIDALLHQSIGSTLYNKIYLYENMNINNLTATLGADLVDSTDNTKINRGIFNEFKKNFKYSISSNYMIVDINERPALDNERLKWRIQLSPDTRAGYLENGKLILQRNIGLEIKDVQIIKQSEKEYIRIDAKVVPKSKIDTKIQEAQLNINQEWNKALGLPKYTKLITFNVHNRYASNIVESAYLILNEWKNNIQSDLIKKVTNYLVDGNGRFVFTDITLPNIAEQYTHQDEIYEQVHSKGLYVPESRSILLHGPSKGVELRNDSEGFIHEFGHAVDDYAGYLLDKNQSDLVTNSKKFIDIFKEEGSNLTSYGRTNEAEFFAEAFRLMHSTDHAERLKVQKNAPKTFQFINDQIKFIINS
BoNT-F LC inh – blocks Botulinum neurotoxin F light chain protease | Multiplex microsphere protease cleavage assay, flow cytometry | inhibition, % at 10 µM | 360,000 tested, 0.22% active | AID 588497; in the data active means inhibition above about 35%, passing the limit was not always enough; inconclusive means no clear call, values can overlap the other calls; further: plate controls were buffer without enzyme for full effect and enzyme alone for no effect
3CLpro inhibitor – SARS-CoV 3CLpro protease inhibition; 290,000 tested, 0.14% active; P0C6X7; inhibition, % at 6 µM; recombinant SARS-CoV 3CLpro, quenched FRET peptide cleavage; in the data active means inhibition above about 12%
Bead autofluor – counter-screen for toxin protease inhibitors: compound fluorescence; AID 624483; 360,000 tested, 3.1% active; compound autofluorescence counterscreen, microsphere flow cytometry; active compounds read high; fluorescence intensity (test concentration not listed); in the data active means fluorescence intensity above about 16000; inconclusive means no clear call, values can overlap the other calls
BoNT-A LC inh2 – blocks Botulinum neurotoxin A light chain protease. multiplex microsphere protease substrate cleavage, flow cytometry. inhibition, % at 10 µM. 360,000 tested, 0.17% active. AID 588499; further: plate controls were buffer without enzyme for full effect and enzyme alone for no effect
* = called active by the depositor; ? = inconclusive; nt = no result shown. Unless noted, no stated cut-off is given here; in the data, active means inhibition above about 30%; inconclusive means no clear call, values can overlap the other calls; inactive means below that.

SMILES | Anthrax LF inh2 | BoNT-F LC inh | 3CLpro inhibitor | Bead autofluor | BoNT-A LC inh2
Cc1ccc2[nH]c(=O)c(C(c3nnnn3CC3CCCO3)N3CCOCC3)cc2c1 (centres undefined) | -1.4 | 4.6 | -0.1 | ? | 0.6
Cc1cc(=O)n(-c2ccc3ccccc3n2)[nH]1 | 1.0 | -0.3 | -4.6 | 17043* | -0.3
CCNC(=O)c1sc(-c2ccccc2)nc1C | 0.6 | -3.8 | 1.7 | 21235* | ?
CC1CCN(CCCn2c(=S)[nH]c3ccc(N4CCOCC4)cc3c2=O)CC1 | -1.1 | -3.3 | -7.3 | 22801* | -1.9
O=C(CN1CCN(Cc2ccccc2)CC1)Nc1ccc(S(=O)(=O)N2CCOCC2)cc1 | -2.1 | -6.0 | 2.6 | 2488 | -1.6
COc1ccccc1NC(=O)CCN1C(=O)c2ccccc2S1(=O)=O | 0.9 | -6.3 | 1.9 | 4639 | -1.6
Oc1ccccc1C1=Nc2ncnn2C(c2ccccc2)C1 (centres undefined) | -10.0 | -3.6 | -0.7 | 16346* | -0.9
C=CC[n+]1cccc(-c2cc3ccc(C)cc3[nH]2)c1 | 2.2 | -7.3 | -0.8 | 3594 | 3.0
COCCN1C(=O)/C(=C/c2ccc(N3CCCC3)cc2)SC1=S | 9.1 | 4.3 | 0.5 | 18513* | 15.1
O=S(=O)(c1ccc(-c2nc3ccccc3s2)cc1)N1CCCC1 | -4.9 | -2.3 | -3.7 | 11222 | -0.4
COc1cccc(C(C)NC(=S)NCc2ccc(F)cc2)c1 (centres undefined) | 7.0 | 9.4 | 1.8 | 5175 | 4.1
O=C(CCCN1C(=O)c2cccc3cccc(c23)C1=O)NCc1cccnc1 | -2.7 | 0.7 | 0.8 | 3841 | 0.1
CCOC(=O)c1[nH]c(C)c(C(=O)N2CCN(c3ccccc3)CC2)c1C | -1.3 | 0.7 | -0.6 | 8318 | -0.5
O=C(c1ccccc1F)N(Cc1cccnc1)Cc1cc2cc3c(cc2[nH]c1=O)OCCO3 | -0.1 | -12.6 | 1.5 | 4208 | -0.6
COc1ccc(C(=O)Nc2cc(C(=O)c3ccccc3)c(C)oc2=O)cc1 | -5.8 | 5.0 | -0.3 | 10513 | -0.2
Cn1c(NC(=S)Nc2ccccc2)nc2ccccc21 | -2.8 | -2.4 | -5.4 | 1980 | -0.8
O=C(Nc1cccn2ncnc12)c1ccc(Cl)cc1 | -9.3 | -6.2 | -1.6 | 23079* | ?
Cc1cc(NC(=O)COC(=O)CSCc2ccc(Cl)c(Cl)c2)no1 | 0.5 | 4.1 | 1.0 | 22915* | ?
COc1ccc(C(O)P(=O)(Oc2ccccc2)Oc2ccccc2)cc1 (centres undefined) | 8.3 | 5.0 | 4.5 | 3061 | 10.1
CN(C)c1ccc(NC(=O)CSc2nnc(-c3cccs3)n2Cc2ccco2)cc1 | -7.2 | -4.4 | 3.4 | 22600* | ?
Cc1ncoc1C(=O)Nc1ccccc1-c1ccccc1 | 0.6 | 0.5 | -0.5 | 23728* | 0.5
CCOC(=O)c1c(NC(NC(=O)C(C)C)C(Cl)(Cl)Cl)sc2c1CCC2 (centres undefined) | -4.1 | 47.0* | 0.2 | 2881 | 4.1
Cc1cccc(NC(=O)CSc2nnc(Cn3nnc(-c4ccccc4)n3)n2-c2ccccc2)c1 | -2.6 | -1.3 | -1.1 | 23099* | -0.6
CCC1CCc2[nH]nc(C(=O)O)c2C1 (centres undefined) | -0.7 | 6.2 | 4.0 | 8617 | 1.2
Cc1occc1C(=O)Nc1ccc2c(c1)OCCO2 | -7.5 | 0.7 | 4.9 | 20875* | ?
SMILES | Anthrax LF inh2 | BoNT-F LC inh | 3CLpro inhibitor | Bead autofluor | BoNT-A LC inh2
Cc1nnc(NC(=O)c2cc(S(=O)(=O)N(C)C)ccc2N2CCCC2)s1 | -4.0 | -1.1 | nt | 8659 | 0.7
CCCCn1c(-c2csc(CC)c2)n[nH]c1=S | -1.4 | -0.2 | -1.0 | 2578 | -0.1
COc1ccc(-c2nnn(CC(=O)N(Cc3cccs3)C(C)C(=O)NC3CCCC3)n2)cc1OC (centres undefined) | 7.5 | 1.3 | 2.6 | 10886 | 3.4
Cc1ccc(C(=O)C2=C(O)C(=O)N(Cc3cccnc3)C2c2ccc(Cl)c(Cl)c2)o1 (centres undefined) | -2.4 | -0.5 | -0.8 | 4474 | -1.3
COc1ccc(/C=C/C(=O)NCc2c(C)nn(C)c2C)cc1COc1ccc(Br)cc1 | -2.7 | 20.2 | -0.7 | 8036 | 2.7
COc1ccc(N(CC(=O)Nc2ccccc2C(=O)NCCc2ccccc2)S(C)(=O)=O)cc1OC | 0.3 | 2.0 | -2.5 | 21907* | 1.0
COc1ccccc1NC(=O)CCc1nnc2ccc(NCc3ccco3)nn12 | 0.3 | -5.0 | -4.8 | 6199 | -0.5
COc1ccc(CN2CCN(C)CC2)cc1OCc1ccccc1 | -0.1 | 0.7 | 3.0 | 20197* | 1.7
Nc1nc(-c2ccccc2)c(CC(=O)O)s1 | -0.5 | -1.7 | nt | 3920 | -0.4
O=C(NC1CC1)c1ccc(NC(=O)C2CCC2)cc1 | -3.2 | -6.4 | nt | 3050 | -0.1
O=C(COC(=O)CCc1ccc(S(=O)(=O)N2CCOCC2)cc1)NC1CCCCCC1 | 0.1 | 0.5 | -3.8 | 2142 | -0.5
Cc1ccc(CC(CC(=O)O)C(=O)NCC23CC4CC(CC(C4)C2)C3)cc1 (centres undefined) | -5.5 | -10.9 | 3.5 | 5031 | -0.3
COc1cccc(S(=O)(=O)Nc2ccc(C(=O)N3CCN(C(=O)c4ccco4)CC3)cc2)c1 | -8.6 | 4.8 | -3.6 | 18332* | 4.6
CCOC(=O)c1nn(-c2ccc(Cl)cc2)c2nc(CC)c(C#N)c(=O)n12 | -1.5 | -0.2 | -2.6 | 16274* | 1.2
CSc1ncccc1C(=O)OCc1ccccc1 | -2.4 | 4.1 | 0.5 | 3246 | -0.1
COc1ccc(CNC(=O)c2cc(-c3ccco3)on2)cc1 | 0.8 | 2.9 | 3.7 | 20809* | 1.7
N#Cc1ccccc1S(=O)(=O)N1CCN(C(=O)CN2CCCC2c2cccs2)CC1 (centres undefined) | 7.3 | 3.1 | nt | 6979 | 1.1
O=C(Oc1cccc(Oc2ccccc2)c1)N1CCOCC1 | -1.3 | -4.6 | -1.3 | 10311 | -0.2
CC(CCc1ccccc1)C(=O)NO (centres undefined) | 0.7 | 2.4 | -0.4 | 23384* | 0.0
CCOC(=O)N1CCN(c2c(NCCc3ccc(OCC)c(OCC)c3)c(=O)c2=O)CC1 | 0.5 | -5.0 | 0.0 | 24406* | -3.6
CC(=NCc1cccnc1)c1c(O)n(C2CCCCC2)c(=O)[nH]c1=O | -1.6 | -0.7 | -1.2 | 22369* | ?
Cc1ccc(-c2nnn(CC(=O)N(Cc3cccs3)C(C(=O)NC3CCCCC3)c3ccco3)n2)o1 (centres undefined) | -2.1 | 5.5 | -8.3 | 3220 | 0.2
CCOc1cc(S(=O)(=O)NC2CCCCC2)ccc1F | -8.7 | -0.3 | 7.0 | 22695* | 2.4
Nc1nnc(SCc2ccccc2)n1-c1ccccc1 | -13.0 | 9.2 | -4.8 | 17516* | ?
Cc1cccc(OCc2nnc(SCC(=O)N(C(C)C)C(C)C)n2Cc2ccco2)c1C | 0.2 | 2.8 | 5.5 | 16236* | 0.4
Cc1ccc(C(=O)N/C(=C\c2ccco2)C(=O)N2CC(C)OC(C)C2)cc1C (centres undefined) | -0.3 | 9.4 | 0.1 | 5615 | 0.9
COc1ccc(Cc2c(-c3cccc(Br)c3)nc3ccc(Br)cn23)c(C)c1 | 11.6 | 7.1 | nt | 4327 | 8.2
COCCNC(=O)C1(C)CCN(C(=O)c2ccc3sccc3c2)C1 (centres undefined) | -1.9 | 1.4 | nt | 2882 | 0.3
CCOc1ccc(NC(=O)NC2(C(=O)NCc3ccco3)CCCCC2)cc1 | -3.1 | 6.6 | -3.2 | 3781 | -0.1
